RORg inh – ROR gamma (mouse) transcription inhibition. Potency, µM (titrated, usually from 53.6 µM), most hits filed as inhibitors. 5.4% of 310,000 active. AID 2551. Drosophila S2 Gal4-RORgamma UAS-luciferase reporter, 20 h. P51450; also: nearly all actives have a fitted effect of over 60% in size
Target sequence (P51450 whole entry, looked up, the tested form may be a part): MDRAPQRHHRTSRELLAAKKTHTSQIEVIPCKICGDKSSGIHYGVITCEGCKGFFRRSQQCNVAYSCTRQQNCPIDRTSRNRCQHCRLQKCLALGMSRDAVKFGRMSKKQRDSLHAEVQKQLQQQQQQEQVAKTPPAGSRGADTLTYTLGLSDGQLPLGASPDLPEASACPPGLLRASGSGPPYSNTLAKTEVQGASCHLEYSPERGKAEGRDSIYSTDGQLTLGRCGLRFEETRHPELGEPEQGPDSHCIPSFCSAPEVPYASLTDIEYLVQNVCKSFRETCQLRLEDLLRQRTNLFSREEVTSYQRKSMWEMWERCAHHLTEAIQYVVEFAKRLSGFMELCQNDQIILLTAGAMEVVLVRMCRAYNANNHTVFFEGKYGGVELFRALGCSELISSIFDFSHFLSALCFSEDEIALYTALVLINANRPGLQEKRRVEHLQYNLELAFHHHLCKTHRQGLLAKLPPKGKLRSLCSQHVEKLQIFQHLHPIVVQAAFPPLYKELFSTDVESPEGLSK
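Drosophila Schneider cells stably carrying a metallothionein-driven Gal4 DBD–ROR gamma fusion and a UAS-Photinus luciferase reporter were exposed to compound for 1 hr, then induced with copper sulfate (700 uM final) for 20 hr at ambient temperature before luminescence reading.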
ATXN2 expr inh – reduces ATXN2 reporter expression in HEK-293 cells. HEK-293 ATXN2-luciferase reporter, luminescence, 24 h. Potency, µM (doses to about 57 µM), actives largely listed as inhibitors. 0.72% of 360,000 active. AID 1745845; also: nearly all actives have a fitted effect of over 55% in size
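qHTS (up to 57 uM final) was run with 24 h compound exposure of reporter cells at 37 °C. Each well was multiplexed: SteadyGlo luminescence measured ATXN2-luciferase expression after a fluorogenic Gly-Phe-AFC viability readout (25 uM final).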
ATXN viability – viability counter-screen for ATXN expression inhibitors; S2 cells (HEK-293 line with an ATXN2-luciferase reporter) viability, CellTiter-Fluor protease fluorescence, 24 h; Potency, µM (titrated, usually from 56.7 µM), usual class: cytotoxic; 0.49% of 400,000 active; AID 651635; also: nearly all actives have a fitted effect of over 40% in size
HepG2 tox – counter-screen for TGF-b inhibitors: cytotoxicity in HepG2 cells; Potency, µM (top dose mostly 46.1 µM), usual class: cytotoxic; HepG2 CAGA-GFP viability, ATP luminescence, 18 h; 0.76% of 410,000 active
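CellTiter-Glo luminescence gave cytotoxicity after 18 hours at 37 degrees C. The cells were HepG2 CAGA-GFP in 1% FBS DMEM, stimulated with 500 pg/mL TGF-beta after compound addition. %Activity was normalised to no-cell wells (complete cell-killing) and DMSO (no toxicity), and curves were fitted and classified.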
TGFb inhibitor – inhibitors of TGF-b signaling | HepG2 CAGA-GFP TGF-b/SMAD3 reporter, GFP fluorescence, 18 h; TGF-beta stimulated, 500 pg/mL final | Potency, µM (titrated, usually from 46.1 µM), actives largely listed as inhibitors | 1.2% of 410,000 active | AID 588855; also: nearly all actives have a fitted effect of over 65% in size
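Inhibition of TGF-beta-driven CAGA-GFP reporter expression in HEPG2 cells is measured by cellular GFP fluorescence after 18 h stimulation with 500 pg/mL recombinant TGF-beta in 1% FBS medium at 37 degrees C.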
Gal4-VP16 FLuc – counter-screen for ROR gamma inhibitors: Gal4-VP16 reporter; Drosophila S2 Gal4-VP16 UAS-luciferase, luminescence, 20 h; Potency, µM (doses to about 53.6 µM), most hits filed as inhibitors; AID 2546; 3.5% of 310,000 active;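 also: Gal4-VP16 expression switched on by copper sulfate through the metallothionein promoter; nearly all actives have a fitted effect of over 50% in size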
Hits are given with their value; [ ] = remark or other dose. Sampled rows, rich in hits. Any-hit rate of the full collection: about 6.1%. Calls follow the shape of the dose curve; as a rule, active = well fitted curve in the direction sought with a large enough effect; inconclusive = small, poorly fitted or top-dose-only effect, or another doubt; inactive = no such curve, though single readings can be large; an effect the other way counts as inactive or inconclusive.

CCN(CC)CCCC(C)Nc1cc(/C=C/c2ccccc2Cl)nc2cc(Cl)ccc12 (configuration not stated) was read as RORg inh inactive, HepG2 tox 2.8µM, TGFb inhibitor 2.8µM and Gal4-VP16 FLuc inactive.
Screening COCCCn1c(=S)[nH]c2sc3c(c2c1=O)CCCS3 returned RORg inh 1µM, ATXN2 expr inh inactive, ATXN viability inactive, HepG2 tox inactive, TGFb inhibitor inactive and Gal4-VP16 FLuc 2.8µM.
Screening COc1ccc(CCN2C(=O)C3C4C=CC(C3C2=O)C2C(=O)N(CCc3ccc(OC)c(OC)c3)C(=O)C42)cc1OC (configuration not stated) returned RORg inh inactive, ATXN2 expr inh inactive, ATXN viability inactive, HepG2 tox inactive, TGFb inhibitor inconclusive and Gal4-VP16 FLuc 8.91µM.
`CC(C)(C)NC(=S)NC1CC1` gave RORg inh 12.6µM, ATXN2 expr inh inactive, ATXN viability inactive, HepG2 tox inactive, TGFb inhibitor inactive and Gal4-VP16 FLuc inconclusive.
For O=C1/C(=C/c2ccccc2Cl)SC(=S)N1CCCC(=O)N(CCO)c1ccccc1 the results were RORg inh 2.2µM, ATXN2 expr inh inconclusive, HepG2 tox inactive, TGFb inhibitor inconclusive and Gal4-VP16 FLuc inconclusive.
For CNC(=O)NC(=O)CSc1nc2cc(C(=O)OC)ccc2c(=O)n1-c1ccccc1 the results were RORg inh inactive, ATXN2 expr inh inactive, ATXN viability inconclusive, HepG2 tox inactive, TGFb inhibitor inactive and Gal4-VP16 FLuc 22µM.
Screening C/C(=C1\CCOC(=O)S1)N(C=O)Cc1cnc(C)nc1N returned ATXN2 expr inh inactive and ATXN viability inactive.
Cc1cccc(NC(=O)c2ccc(CN3CC(=O)N4CCCCC4C3=O)cc2)c1C (configuration not stated) was read as HepG2 tox inactive and TGFb inhibitor inactive.
Screening CN(C)S(=O)(=O)Oc1ccc(C(=O)Nc2cccc(C(F)(F)F)c2)cc1 returned RORg inh inactive, ATXN2 expr inh inconclusive, ATXN viability inconclusive, HepG2 tox inactive, TGFb inhibitor inconclusive and Gal4-VP16 FLuc inactive.
For CCCCn1c(O)c(N=NC(=O)c2ccncc2)c2cc(Br)ccc21 the results were RORg inh inconclusive, ATXN2 expr inh inactive, ATXN viability inconclusive, HepG2 tox inactive, TGFb inhibitor inactive and Gal4-VP16 FLuc inactive.
COC(=O)/C(=N\Nc1ccc(Cl)cc1)Sc1nnc(-c2ccc(OC)cc2)n1C was read as RORg inh 5.6µM, ATXN2 expr inh inactive, ATXN viability inactive, HepG2 tox inactive, TGFb inhibitor inconclusive and Gal4-VP16 FLuc inconclusive.
Screening C[C@H](CCC(=O)O)[C@H]1CC[C@H]2[C@H]3[C@@H](CC[C@]12C)[C@@]1(C)CC[C@@H](O)C[C@H]1C[C@@H]3O returned ATXN2 expr inh inactive.
CCn1cc(C(=O)NCc2ccccc2)c(=O)c2cc(S(=O)(=O)N3CCCCCC3)ccc21 was read as ATXN2 expr inh inactive, ATXN viability inactive, HepG2 tox inactive and TGFb inhibitor inactive.
For CCOC(=O)c1cnc(-n2nc(C)cc2C)nc1NCCc1ccccc1 the results were RORg inh 0.891µM, ATXN2 expr inh inactive, ATXN viability inconclusive, HepG2 tox inactive, TGFb inhibitor inactive and Gal4-VP16 FLuc 1.78µM.
CN(C)c1nc2c(N)ncnc2n1C1OC(CO)C(O)C1O (configuration not stated) was read as ATXN2 expr inh inactive, ATXN viability inactive, HepG2 tox inactive and TGFb inhibitor inactive.
`CCCOc1ccc(C(=O)Nc2cccnc2)cc1` gave RORg inh inactive[1.91 µM], ATXN viability inactive, HepG2 tox inactive, TGFb inhibitor inactive and Gal4-VP16 FLuc inactive.
CC(CC12CC3CC(CC(C3)C1)C2)NCc1ccccc1O (configuration not stated) was read as RORg inh inactive, ATXN2 expr inh inactive, ATXN viability inconclusive, HepG2 tox 16µM, TGFb inhibitor 18µM and Gal4-VP16 FLuc inactive.
`O=[N+]([O-])c1ccc(C2Oc3ccccc3C3CC(c4ccccc4)=NN32)s1` (configuration not stated) gave RORg inh 11µM and Gal4-VP16 FLuc inconclusive.

Compound activity as filed in PubChem.
